Shown are actives, neighbours in structure and some others; about 19% of the full set was active somewhere.
Shiga toxin inh – inhibitors of Shiga toxin in Vero cells; 290,000 tested, 9.2% active; inhibition, % at 38.7 µM; Vero cells, Shiga toxin protein synthesis inhibition reporter; AID 2315; in the data active means inhibition mostly above about 28%, no sharp cut-off; inactive means mostly below about 43%
AMA1 RON2 block – disrupts binding of P. falciparum AMA1 to RON2; AlphaScreen AMA1-biotinylated RON2 peptide binding; Potency, µM (doses to about 58.2 µM), usual class: inhibitors; 360,000 tested, 0.2% active; AID 720542; further: nearly all actives have a fitted effect of over 45% in size
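AMA1 (3D7) with his tag at 25 nM final met compounds first, then biotinylated RON2 peptide at 25 nM; detection used donor plus acceptor beads, 10 µg/mL apiece, read by AlphaScreen after 30 min at room temperature.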
SARS PLP yeast – blocks SARS-CoV papain-like protease in a yeast assay | S. cerevisiae expressing SARS-CoV PLpro, growth rescue | Potency, µM (top dose mostly 32.9 µM), most hits filed as activators | 330,000 tested, 0.19% active; calls by dose curve; further: nearly all actives have a fitted effect of over 55% in size
Pf growth 48h – P. falciparum growth inhibition at 48 hours (one generation); Potency, µM (series often up to 28.7 µM), usual class: inhibitors; 310,000 tested, 5.9% active; P. falciparum luciferase growth in erythrocytes, 48 h
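Growth was read as firefly luciferase luminescence after a 48 h, 37 C, 5% CO2 exposure of compounds to reporter-bearing P. falciparum cultures (0.1% parasitemia, 2% hematocrit final) in Albumax-supplemented RPMI 1640.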
Cycloheximide cs – counter-screen for Shiga toxin inhibitors: cycloheximide protein synthesis inhibition | AID 2314 | cell reporter, cycloheximide protein synthesis inhibition counterscreen | 300,000 tested, 12% active | max response, %; in the data active means max response mostly above about 13%, no sharp cut-off; inactive means mostly below about 14%; further: read at 38.3 µM for the half of the compounds with a filed dose
Pf growth 96h – P. falciparum growth inhibition at 96 hours; AID 504834; 320,000 tested, 6.9% active; Potency, µM (titrated, usually from 28.7 µM), actives largely listed as inhibitors; P. falciparum luciferase reporter growth, 96 h
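Compounds incubated with erythrocytes infected by luciferase-expressing P. falciparum (2% hematocrit, 0.05% parasitemia final) for 96 hours, 37 C in 5% CO2. Growth inhibition scored as decreased luciferase luminescence.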
Each line names hits and unclear results; the compound was inactive in the other large screens. Unless noted, the call rests on the fitted dose curve; in most records, active means well fitted curve in the direction sought with a large enough effect; inconclusive means small, poorly fitted or top-dose-only effect, or another doubt; inactive means no such curve, though single readings can be large; an effect the other way counts as inactive or inconclusive.

O=C(O)c1c2c(nc3ccc(S(=O)(=O)N4CCC(C(=O)N5CCCCC5)CC4)cc13)CCCC2	none (no result: Pf growth 48h)
COCc1cc(=O)[nH]c(N2CCN(c3ccccc3OC)CC2)n1	Pf growth 96h 8.28µM
Cc1ccsc1/C=C1\SC(N)=NC1=O	Cycloheximide cs 20.1
O=C(O)CCN1C(=O)/C(=C/c2ccc(-c3nc4ccccc4s3)o2)SC1=S	none
O=C(O)CCC/C=C\C[C@@H]1[C@@H](/C=C/[C@@H](O)COc2cccc(C(F)(F)F)c2)[C@H](O)C[C@@H]1O	Pf growth 96h 0.95µM (no result: Shiga toxin inh, AMA1 RON2 block, SARS PLP yeast, Cycloheximide cs)
CCn1c2ccccc2c2nc3cc(S(=O)(=O)N4CCOCC4)ccc3nc21	none (no result: Pf growth 48h)
O=C(NCc1ccco1)c1cc(=O)c2ccccc2o1	Pf growth 48h inconclusive, Pf growth 96h inconclusive
CN1/C(=C\C(=O)c2ccco2)C(C)(C)c2ccccc21	Pf growth 48h 1.7µM
CCOCCOCCC(C(=O)OCC)P(=O)(c1ccccc1)c1ccccc1 (stereo not given)	none (no result: Pf growth 48h)
CCOC(=O)/C(N=Nc1c(C)n(C)n(-c2ccccc2)c1=O)=C(/O)c1ccccc1	none
COc1ccc2oc(C(=O)NCCN3CCOCC3)c(C)c2c1OC	Shiga toxin inh 63.2, Cycloheximide cs 61.1
C=C(C)CNC(=S)Nc1nc2c(cc1C(=O)OCC)CCCC2	Shiga toxin inh active
COc1ccccc1N1CCN(C(=O)C(C)N(c2ccc(C)c(C)c2)S(C)(=O)=O)CC1 (stereo not given)	Pf growth 48h inconclusive, Pf growth 96h 11.7µM
Cc1ccc(/C=N/NC(=O)c2cccc3ccccc23)o1	none
Cc1ccc(CNc2ccc3c(c2)nc(C)n3C)cc1	Cycloheximide cs 30, Pf growth 96h inconclusive (no result: Shiga toxin inh)
CCOC(=O)C1=C[C@@H](C(C)(C)C)N(S(=O)(=O)c2ccccc2C)[C@H]1c1ccc(Cl)cc1	none (no result: Shiga toxin inh, SARS PLP yeast, Pf growth 48h, Cycloheximide cs, Pf growth 96h)
O=C(COC(=O)CNC(=O)C1CCCCC1)Nc1cc(C(F)(F)F)ccc1Cl	none (no result: Shiga toxin inh, AMA1 RON2 block, Cycloheximide cs)
Cc1cc(C(=O)OCn2nnc3ccccc3c2=O)c(C)n1-c1ccccc1	Shiga toxin inh 69, Pf growth 48h inconclusive, Cycloheximide cs 62, Pf growth 96h 1.9µM
O=C(Cn1cc([N+](=O)[O-])nc1[N+](=O)[O-])N1CCN(c2ccccc2)CC1	Pf growth 48h 0.74µM
Cc1cc(=O)[nH]c(-n2[nH]c3c(c2=O)CCCC3)n1	Pf growth 48h 4.1µM, Pf growth 96h inconclusive
O=C(c1ccsc1)N1CCCC(N2CCN(c3cccc(C(F)(F)F)c3)CC2)C1 (stereo not given)	none
COc1ccc(C2=NN(C(=O)CCC(=O)O)C(c3ccc([N+](=O)[O-])cc3)C2)cc1 (stereo not given)	none
Cc1[nH]c(C)c(S(=O)(=O)N(Cc2ccccc2)C(C)(C)C)c1C(=O)N1CCCC1	Pf growth 96h inconclusive
COc1ccc(C(=O)Nc2cccc(OC(=O)c3ccco3)c2)cc1	Cycloheximide cs 20
O=C(O)C1CC2C3CC(C(=O)O)C(C3)C2C1 (stereo not given)	none (no result: Shiga toxin inh, SARS PLP yeast, Pf growth 48h, Cycloheximide cs, Pf growth 96h)
COc1cccc2sc3cc(C#CC4(O)CCCCC4)ccc3c(=O)c12	none (no result: Shiga toxin inh, Pf growth 48h, Cycloheximide cs, Pf growth 96h)
Cn1cc(O)nc1NC(=O)Nc1cccc(Cl)c1	none (no result: Shiga toxin inh, AMA1 RON2 block, SARS PLP yeast, Cycloheximide cs)
Cc1ccn2cc(-c3cccc(S(=O)(=O)N4CCCC4)c3)nc2c1	Cycloheximide cs 18.5
Cc1c(CCC(=O)NCCCn2ccnc2)c(=O)oc2c(C)c3occ(C(C)(C)C)c3cc12	Pf growth 48h inconclusive, Pf growth 96h 9.3µM
c1ccc(C(c2nnnn2Cc2ccco2)N2CCN(c3nc4ccccc4s3)CC2)cc1 (stereo not given)	Shiga toxin inh 58.0, Pf growth 48h inconclusive, Cycloheximide cs 31.1 (no result: Pf growth 96h)
Cc1nc2nc(C)c(NS(=O)(=O)c3ccc4c(c3)CCCC4)c(=O)n2[nH]1	Pf growth 48h inconclusive
Cc1ccc(C)c(OCc2cc(C(=O)N3C[C@@H](C)O[C@@H](C)C3)no2)c1	Shiga toxin inh 87, SARS PLP yeast inconclusive, Cycloheximide cs 48, Pf growth 96h inconclusive
COCCOCC(O)CN1CCN(c2ccccc2)CC1 (stereo not given)	Pf growth 96h inconclusive
CCN1C=C(C(=O)OC)C(c2cccc(C)c2)C(C(=O)OC)=C1	Pf growth 96h 12µM (no result: Pf growth 48h)
CCn1cc([N+](=O)[O-])c(C(=O)N2N=C(c3ccc4ccccc4c3)CC2c2cc(Br)ccc2O)n1 (stereo not given)	Pf growth 48h 3.3µM, Pf growth 96h inconclusive
COc1ccc(NC(=O)N2CCCCCC2)cc1	Shiga toxin inh 50, Cycloheximide cs 21, Pf growth 96h inconclusive
O=C(Nc1ccncc1)c1ccc2ccccc2c1	Shiga toxin inh 58, Cycloheximide cs 43, Pf growth 96h inconclusive
CCOC(=O)Cc1cc(-c2ccc(OC)cc2)nc2ccc3ccccc3c12	none
CCSc1ncc(/C=N/Nc2ccc([N+](=O)[O-])cc2)n1C	Shiga toxin inh 55, Cycloheximide cs 25, Pf growth 96h inconclusive
Cc1nc(NC(=O)C(C)(C)C)sc1C(=O)Cn1cc(-c2ccc(C(C)(C)C)cc2)nn1	none (no result: Shiga toxin inh, SARS PLP yeast, Pf growth 48h, Cycloheximide cs, Pf growth 96h)
COc1ccc(CNC(=O)c2ccccc2[N+](=O)[O-])cc1	none
COC(=O)c1cccc(C23CC4(C2)[C@H](CN(Cc2ccc(C(F)(F)F)cc2)[C@@H]4c2ccccc2)C3c2ccccc2)c1 (stereo not given in full)	Pf growth 48h inconclusive, Pf growth 96h inconclusive
CCn1c(SCC(=O)c2ccc(C)cc2)nnc1-c1ccoc1C	Cycloheximide cs 27, Pf growth 96h 15µM
CCC(C)(C)c1ccc(OCCCC[n+]2ccccc2)c(C(C)(C)CC)c1	Pf growth 48h 2.08µM
CC(C)c1ccccc1-n1c(SCc2cc(=O)oc3ccc4ccccc4c23)nnc1-c1cccnc1	Pf growth 48h 13.1µM, Pf growth 96h 8.28µM
Cc1cc(C)c2c(CN3CCC(C)CC3)cc(=O)oc2c1	Shiga toxin inh 61, Cycloheximide cs 38
O=C(Cc1ccccc1)NN1C(=O)C2C3C=CC(C4CC34)C2C1=O (stereo not given)	Pf growth 48h inconclusive, Pf growth 96h inconclusive
O=C1c2cccc3cccc(c23)C(=O)N1CC1CCN(CC(O)COc2ccc3ccccc3c2)CC1 (stereo not given)	Shiga toxin inh 128, AMA1 RON2 block inconclusive, Cycloheximide cs 72
Cc1ccc(C(=O)NCCc2ccc(F)cc2)s1	Shiga toxin inh 58, Cycloheximide cs 59, Pf growth 96h inconclusive
CCC(C(=O)NC1CCCC1)N(C(=O)Cn1nnc(-c2ccc(C)o2)n1)c1ccc(OC)cc1 (stereo not given)	Pf growth 48h inconclusive
CC(=O)N(c1nc(CCl)cs1)c1cccc(C)c1C	none
COc1cccc(C(=O)/C=C/Nc2ccc(NC(C)=O)cc2)c1	Cycloheximide cs 42
Cc1c(Cl)cccc1N1C(=O)CC(NNC(=O)c2cccnc2)C1=O (stereo not given)	none
O=C(Cc1c(F)cccc1Cl)NNC(=O)Nc1ccc2c(c1)OCO2	none
